From PubChem
An excerpt weighted towards active compounds, which were near 2.4% of everything screened.
D2 PAM-1 – positively modulates the human D2 dopamine receptor allosterically. HEK293 T-REx D2, calcium flux, EC20 dopamine potentiation. AID 485347. 0.34% of 340,000 active. potentiation, % at 10 µM;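 active = potentiation over 3 SD above the plate norm, cut at about 30% in these data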; note: 0% is about no effect
Target sequence (P14416 whole entry, looked up): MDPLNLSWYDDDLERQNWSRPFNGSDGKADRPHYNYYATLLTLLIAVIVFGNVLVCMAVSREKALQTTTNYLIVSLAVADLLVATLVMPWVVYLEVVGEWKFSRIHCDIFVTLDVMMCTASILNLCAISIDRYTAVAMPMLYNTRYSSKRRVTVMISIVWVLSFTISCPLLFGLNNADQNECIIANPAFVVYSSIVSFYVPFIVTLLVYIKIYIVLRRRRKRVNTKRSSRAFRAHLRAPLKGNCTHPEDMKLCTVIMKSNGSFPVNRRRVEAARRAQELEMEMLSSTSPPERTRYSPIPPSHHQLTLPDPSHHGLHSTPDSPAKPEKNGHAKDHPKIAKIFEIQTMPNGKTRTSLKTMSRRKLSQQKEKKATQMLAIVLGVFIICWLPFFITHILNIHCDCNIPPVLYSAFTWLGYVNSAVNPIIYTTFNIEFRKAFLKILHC
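Tetracycline-induced Hek293 Trex D2 cells, force-coupled to calcium, loaded with no-wash calcium dye. Compound added with 180 s kinetic read for agonism, then EC20 dopamine and a further 180 s read for potentiation.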
D2 antag – D2 dopamine receptor (human) antagonism; P14416; HEK293 TREx D2 cells, calcium flux, dopamine EC80; inhibition, % at 10 µM; 2% of 340,000 active; AID 485344; in the data active = inhibition above about 30%; inactive = below that, where a call was filed; note: 0% is about no effect
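HEK293 T-REx D2 cells, tet-induced, calcium dye no-wash. Cpd pintool add, 180 s kinetic, then EC80 DA, 180 s kinetic. Ca flux read.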
D2 ag-1 – D2 dopamine receptor (human) agonism | P14416 | HEK293 T-REx D2 cells, calcium flux agonist mode | activation, % at 2 µM | 0.53% of 340,000 active;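 active = activation over 3 SD above normal in the single-dose calcium agonist read, cut at about 30% in these data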; note: 0% is about no effect
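HEK293 Trex D2 cells, tetracycline-induced, o/n 30 C 5% CO2; no-wash Ca dye, RT 30–90 min; 10-cycle baseline, 23 nl cpd added, kinetic Ca read 180 s; agonist hits = positive Ca response.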
D2 ag-2 – human D2 receptor agonism in beta-arrestin assay; P14416; DiscoveRx PathHunter D2 beta-arrestin, luminescence, 90 min; 100% = 57 uM dopamine signal; activation, % (concentration not given with the values); 0.084% of 360,000 active; in the data active = activation above about 40%; inconclusive = between about 15% and that limit
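Agonist mode: compounds alone added to overnight-plated D2 PathHunter cells for 90 min at 37 C, with 57 uM final dopamine (EC100) defining full response. Beta-arrestin recruitment detected by chemiluminescent reagent, read after 1 h at ambient temperature.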
D2 PAM-2 – human D2 receptor positive allosteric modulation; P14416; DiscoveRx D2 beta-arrestin cells, luminescence, 90 min; 100% = 57 uM dopamine signal; potentiation, % (no concentration beside the values); 0.23% of 360,000 active; AID 624464; in the data active = potentiation above about 50%; inconclusive = mostly about 30% to 49%
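PathHunter D2 cells, attached overnight at 37 deg C, received compound in DMSO plus dopamine at EC20 (50 nM final) for 90 min at 37 deg C. Beta-arrestin recruitment was read as luminescence after 1 h with detection reagent at ambient temperature.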
The depositor's hits bear a star; ? = inconclusive; nt = not tested or not shown; ! = a repeat was not active.

SMILES	D2 PAM-1	D2 antag	D2 ag-1	D2 ag-2	D2 PAM-2
Cc1ccc(-c2cc(-c3ccccc3)cc(-c3ccccc3)[n+]2-c2ccccc2)cc1	-2.7	38.2*	1.7	10.7	11.0
Cc1ccccc1-n1c(/C=C/c2ccccc2F)nc2ccccc2c1=O	1.1	nt	-1.0	nt	nt
COc1ccc(OCC(=O)N2CCN(Cc3ccc(SC)cc3)CC2)cc1	33.8*!	45.6*	0.3	-1.5	0.3
O=C(NCc1ccc(C(=O)N2CCC3(CC2)OCCO3)cc1)c1ccc2c(c1)OCO2	5.0	-22.3	0.1	-2.4	-7.0
N#Cc1cc2c(nc1SCC(=O)Nc1ccc(Cl)c(C(F)(F)F)c1)C1CCN2CC1	18.2	nt	0.6	nt	nt
O=C1CN=C(c2ccccc2Cl)c2cc(Cl)ccc2N1Cc1cccc(Cl)c1	12.4	nt	0.8	nt	nt
NCCc1c[nH]c2ccc(F)cc12	-28.1	94.7*	5.4	nt	nt
N#Cc1cc2c(nc1SCC(=O)Nc1ccc(C(F)(F)F)cc1)C1CCN2CC1	-6.7	nt	nt	nt	nt
CN1C(=O)CN=C(c2ccc[nH]2)c2cc(Cl)ccc21 (tested in a mixture with another compound)	nt	nt	nt	-1.8	-7.3
COc1cc(/C=C/[N+](=O)[O-])ccc1O	4.7	-17.9	2.1	-1.2	-0.3
O=c1cc(CN2CC=C(c3ccccc3)CC2)c2c(ccc3ccccc32)o1	-4.9	-0.5	19.6	0.7	-13.3
COc1ccc2c(CCN)c[nH]c2c1	-5.2	8.3	1.0	0.2	-14.8
CN1CC(C(=O)c2ccc(F)cc2)C(c2c(F)cccc2Cl)C1 (stereo not drawn)	-12.4	4.6	0.4	-3.1	-23.9
CNc1ccc2oc(C[C@H]3O[C@@]4(CC[C@H]3C)O[C@H]([C@H](C)C(=O)c3ccc[nH]3)[C@H](C)C[C@H]4C)nc2c1C(=O)O	-17.7	62.5*	95.6*	-10.7	-15.7
COc1ccc(CN2CC=C(c3ccc(F)cc3)CC2)cc1Br	-32.0	62.9*	-0.1	-1.2	-11.4
CCN(CC)C(=O)c1ccc(NC(=O)CCn2nc(-c3ccc(C)cc3)c3ccccc3c2=O)cc1	16.0	nt	nt	nt	nt
Cc1ccc(C(C)C)c(OCC(=O)N2CCN(CCc3ccncc3)CC2)c1	4.0	nt	0.2	nt	nt
CC1(C)Cc2c(sc3c2C(=O)NC(c2cccnc2)N3)CO1 (stereo not drawn)	nt	69.5*	0.6	-2.7	-4.2
CC(=NCCC1=CCCCC1)c1c(O)n(-c2ccccc2)c(=O)[nH]c1=O	-8.6	31.0*	-0.1	-5.5	-2.6
O=C(c1ccc(CS(=O)(=O)c2ccccc2)o1)N1CCC2(CC1)OCCO2	3.7	-10.5	-1.0	-1.3	-5.0
CCN1C(=O)CC(c2cccnc2)=Nc2ccccc21	2.7	31.4*	1.5	1.4	-10.0
OC(CN1CCC(c2c[nH]c3ccccc23)CC1)C(F)(F)F (stereo not drawn)	-15.4	77.0*	0.4	-5.3	-9.9
COc1ccc2c(c1)CC1(CN2C)C(=O)NC(=O)N(CCc2ccccc2)C1=O (stereo not drawn)	6.8	-31.8	0.2	2.3	11.9
CCOC(=O)C(NC(=O)CC)(Nc1ccc(C(O)(C(=O)OCC)C(F)(F)F)cc1C)C(F)(F)F (stereo not drawn)	15.2	34.2*	-0.6	-4.1	0.4
CN(C)C1(CNC(=O)c2ccc(NS(=O)(=O)c3ccc(Cl)c(Cl)c3)cc2)CCCCC1	0.4	7.6	0.8	-0.6	-3.3
SMILES	D2 PAM-1	D2 antag	D2 ag-1	D2 ag-2	D2 PAM-2
CC(=O)N1CN2CN(C1)CN(C(C)=O)C2	34.3*	-8.7	2.0	-1.3	0.1
COC(=O)C1=C(c2ccc(OCc3ccccc3)cc2)C[C@@H]2CC[C@H]1N2C(=O)NC1CCN(Cc2ccccc2)CC1	-11.2	69.8*	-1.2	2.1	-102.7
C[C@H](NC(=O)CCC(=O)N1C[C@H]2C[C@H](C1)c1cccc(=O)n1C2)c1ccccc1	-6.2	16.9	0.3	1.9	4.8
O=c1[nH]c2ccccc2n1C1CCN(C(CCc2ccccc2)c2nnnn2Cc2ccccc2)CC1 (stereo not drawn)	nt	nt	nt	12.6	51.9*
Cc1ccccc1-n1nc(C)c2c1NC(=O)CSC2c1ccc(N(C)C)cc1 (stereo not drawn)	5.2	nt	2.9	nt	nt
COc1ccc(CN2CCN(Cc3ccccc3F)CC2)cc1	-16.5	30.7*	0.0	-4.2	-20.6
Cc1ccc(S(=O)(=O)N2CCCCC2)cc1NC(=O)CN1CC=C(c2ccccc2)CC1	-6.2	4.4	0.2	-4.5	-10.7
CNC(C)Cc1ccccc1Sc1ccc(O)cc1 (stereo not drawn)	-21.4	67.4*	0.4	-4.5	-42.4
O=C1NC(=O)[C@]2(Cc3ccccc3N3CCN(c4ccccc4)CC32)C(=O)N1Cc1ccccc1 (stereo partly drawn)	-18.0	39.8*	34.7*	?	8.8
